FPR binder – ligands of human FPR, also counter-screen for FPRL1 ligands | P21462 | FPR-expressing cells, fluorescent ligand binding, flow cytometry | inhibition, % (test concentration not listed) | hit rate 0.74% among 24,000
Jurkat autofluor – autofluorescence counter-screen for VLA-4 integrin assays; Jurkat cells, compound autofluorescence, flow cytometry; hits give high values; 1 = vehicle-only cell background; fluorescence ratio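 (tested at 10 µM compound in the well)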; hit rate 0.61% among 24,000;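 active means fluorescence ratio above 2.44, which is 1 plus 3 SD of all ratios; inconclusive means signal too bright to measure linearly, ratio around 10 or more; inactive means fluorescence ratio below 2.44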;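 further: green fluorescence of cells measured with 488 nm excitation and 530 nm emission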
VLA-4 agonist – allosterically activates the human VLA-4 integrin | P13612 | Jurkat cells, LDV-FITC binding, flow cytometry | activation, % at 10 µM (by protocol) | 24,000 tested, under 10 active | AID 528;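 active means fluorescent ligand binding to cells raised by more than 40% of the manganese-induced maximum; inconclusive means compound's own fluorescence above 85% of the ligand control signal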
VLA-4 antagonist – inhibitors of LDV-FITC ligand binding to Mn2+-activated human VLA-4 integrin; P13612; Jurkat cells, LDV-FITC binding with Mn2+, flow cytometry; 100% = Mn2+-driven binding gain fully reversed; inhibition, % at 10 µM (by protocol); hit rate 0.2% among 24,000; AID 529;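 active means inhibition above 50%; inconclusive means compound itself fluorescent, judged against control cell fluorescence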
FPRL1 binder – ligands of human FPRL1, also counter-screen for FPR ligands. P25090. FPRL1-expressing cells, fluorescent ligand binding inhibition, flow cytometry. inhibition, % (concentration not given with the values). hit rate 0.3% among 24,000. AID 441
Target sequence (P25090 whole entry, looked up): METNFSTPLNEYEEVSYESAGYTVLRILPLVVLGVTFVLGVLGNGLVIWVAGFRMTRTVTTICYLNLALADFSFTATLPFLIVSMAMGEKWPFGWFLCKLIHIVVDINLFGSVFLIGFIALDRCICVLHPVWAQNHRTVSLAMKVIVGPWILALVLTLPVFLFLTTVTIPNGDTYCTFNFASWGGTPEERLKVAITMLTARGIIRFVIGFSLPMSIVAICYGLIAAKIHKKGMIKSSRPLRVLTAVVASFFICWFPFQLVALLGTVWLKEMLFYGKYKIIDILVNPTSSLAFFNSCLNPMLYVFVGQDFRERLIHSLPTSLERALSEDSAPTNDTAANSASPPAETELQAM
Numbers stand for hits; i = inactive; ? = inconclusive; nt = not tested or not shown. Compounds with a hit are over-represented: about 1.4% of the library has one in this group of screens. Unless noted, no stated cut-off is given here; in the data, active means inhibition above about 30%; inconclusive means no clear call, values can overlap the other calls; inactive means below that.

SMILES | FPR binder | Jurkat autofluor | VLA-4 agonist | VLA-4 antagonist | FPRL1 binder
CN1C(=O)c2ccccc2C(C(=O)NCC2CCCO2)C1c1c[nH]c2ccccc12 (stereo unspecified) | i | i | i | i | i
O=C(NC1CCCCC1)c1sc(=S)n2c1[nH]c(=O)c1ccccc12 | 62 | i | ? | ? | i
CCOC(=O)N1CCC(Nc2nc3ccccc3n3nnnc23)CC1 | i | 8 | ? | ? | i
COC(=O)c1[nH]c(C)c(/C(O)=C2\C(=O)C(=O)N(CCCN3CCOCC3)C2c2ccccn2)c1C (stereo unspecified) | 38 | i | i | i | i
COCCCN1C(=O)C(O)=C(C(=O)c2ccco2)C1c1ccc(Br)cc1 (stereo unspecified) | 48 | i | i | i | i
O=C(CCS(=O)(=O)c1ccc(Br)s1)N1CCc2ccccc21 | i | i | i | i | i
COc1cc(OC)c(NC(=O)CCc2nc(-c3cccs3)no2)cc1Cl | i | i | i | i | i
CCOC(=O)c1c(C)c(C(=O)Nc2cc(F)ccc2F)c(C)n1C | i | i | ? | ? | i
O=CN1CCN(C(C(=O)NC2CCCC2)c2ccc(Cl)cc2)CC1 (stereo unspecified) | i | i | i | i | i
Cc1nc2c(C#N)c[nH]n2c(=O)c1Cc1ccccc1 | 40 | nt | nt | nt | i
CCC1CCCCN1C(=O)CSc1nnc(CNC(=O)COc2ccc(Cl)cc2)o1 (stereo unspecified) | i | i | i | i | i
CCOc1ccccc1NC(=O)CSc1nccn1-c1ccccc1 | 44 | i | i | i | 37
c1ccc2c(c1)nc(Nc1ccc3c(c1)OCO3)c1nnnn12 | i | 3.2 | ? | ? | i
CCOCCCn1c(=S)[nH]c2cc3c(cc2c1=O)OCO3 | i | i | ? | ? | i
COc1ccc(NC(=O)C2CCCN(S(=O)(=O)c3cccc4cccnc34)C2)c(OC)c1 (stereo unspecified) | i | i | i | i | i
CCCOc1ccc(N)cc1N | i | 7.89 | ? | ? | i
Nc1nc(C(=O)N2CCOCC2)nn1S(=O)(=O)c1ccc(Cl)cc1 | i | i | i | i | i
COC(=O)c1ccc(/C(O)=C(\C#N)c2nc3ccccc3s2)cc1 | i | 2.7 | ? | ? | i
COc1ccc(-c2cn3cccnc3n2)cc1NC(=O)C1CC1 | i | i | i | i | 76
CCCCOc1ccc(CC(=O)NO)cc1 | i | i | i | i | i
CCOc1nc(SCCOc2ccccc2)nc(N(C)C)n1 | i | i | i | i | i
Cc1nc2c(C#N)c(C)[nH]n2c(=O)c1Cc1ccccc1 | 32 | nt | nt | nt | i
Cc1ccc(CNc2nc3ccccc3n3nnnc23)cc1 | i | ? | ? | ? | i
CCNC(=O)c1cc2c(=O)n3cccc(C)c3nc2n1C | i | i | ? | ? | i
C[C@@H]1CCC[C@H](C)N1NC(=O)c1ccc(Cl)c(S(N)(=O)=O)c1 | i | i | i | i | i
SMILES | FPR binder | Jurkat autofluor | VLA-4 agonist | VLA-4 antagonist | FPRL1 binder
CCOC(=O)c1cc2c(=O)n3ccccc3nc2n(Cc2ccco2)c1=NC(=O)c1cccnc1 | i | 4.34 | ? | ? | i
CCOc1ccccc1NC(=O)CC1Nc2cc(C)c(C)cc2NC1=O (stereo unspecified) | i | 4.9 | ? | ? | i
COc1cccc(-c2nc(CS(=O)(=O)CC(=O)NCCC(C)C)c(C)o2)c1 | 34.1 | i | i | i | i
CCN(CC)c1ccc2c(c1)CCCN2 | i | 4.49 | ? | ? | i
Cn1c(N)c(C(=O)NCc2ccccc2)sc1=S | i | 4.1 | ? | ? | i
CC(C(=O)N1c2ccc(F)cc2CCC1C)N1C(=O)c2ccccc2C1=O (stereo unspecified) | i | i | i | i | i
Cc1cc(C)n(-c2nc3ccccc3nc2Nc2ccc3c(c2)OCO3)n1 | i | i | ? | ? | i
Cc1cc2c(cc(C(=O)NCc3cccnc3)n2Cc2ccc(Cl)cc2)o1 | i | i | ? | ? | i
O=S1(=O)C=C(Sc2nnc(-c3ccccc3)o2)c2ccccc21 | i | i | i | i | i
Cc1cc(/C=c2/sc3nc4ccccc4n3c2=O)c(C)n1-c1ccccn1 | i | 3.67 | ? | ? | i
C=CCOC(=O)C(C#N)c1nc2ccccc2nc1N1CCN(Cc2ccccc2)CC1 (stereo unspecified) | i | 2.8 | ? | ? | i
CC(=O)SCC(=O)N=c1sc2cc(F)ccc2n1C | 56.3 | i | i | i | 33.7
COc1ccc(C)cc1NC(=O)C1CCCCC1C(=O)O (stereo unspecified) | 32.5 | nt | nt | nt | i
CC(C)c1ccc(-c2nc(N3CCCCC3)[nH]c(=O)c2C#N)cc1 | i | i | i | i | i
CCN(CC)S(=O)(=O)c1ccc(NC(=O)Cn2cnc3ccccc3c2=O)cc1 | i | i | i | i | i
CCOc1ccc(NC2c3ccccc3C(=O)N2Cc2ccco2)cc1 (stereo unspecified) | i | i | i | i | i
O=C(c1ccco1)N1CCN(c2nc3ccccc3n3nnnc23)CC1 | i | 9.4 | ? | ? | i
O=C(Nc1ccc(OC(F)(F)F)cc1)C1CCCN(S(=O)(=O)c2cccnc2)C1 (stereo unspecified) | i | i | i | i | i
CCCCNC(=O)c1sc(=S)n2c1[nH]c(=O)c1ccccc12 | 89 | i | ? | ? | i
CCN(CC)S(=O)(=O)c1ccc(Nc2nc3ccccc3n3nnnc23)cc1 | i | 3.2 | ? | ? | i
CCC(=O)N1CCNC(=O)C1CC(=O)Nc1ccc(C)c(Cl)c1 (stereo unspecified) | i | i | i | 52 | i
CCCc1[nH]nc2c1C(CCc1ccccc1)C(C#N)=C(N)O2 (stereo unspecified) | i | i | i | 61 | i
CC(C)OC(=O)c1cc(=O)[nH]c2ccccc12 | i | i | i | i | i
CCOC(=O)CSc1nnc(CNC(=O)c2ccc(OC)c(OC)c2)n1C | i | i | i | i | i
O=C(c1nc2n(n1)C(c1ccc(Cl)cc1)C=C(c1ccccc1)N2)N1CCOCC1 (stereo unspecified) | i | 3.5 | ? | ? | i

Screening results: PubChem BioAssay, NMMLSC
